Experiments:
[1] = tested on: Human papillomavirus type 1a protein E7 (residues 44-93); experiment: HPV1a E7 fragment binders on microarrays, primary screen, biochemical, small-molecule microarray, residues 44-93, 635 nm fluorescence (AID 1108); settings: small-molecule microarray binding, fluorescence 635 nm; higher = more signal;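 also: E7 fragment applied at 1 µg/mL in TBST for 1 h at 4 C; score combines spot fluorescence with its signal to noise ratio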
[2] = modulators of HCV replicon luciferase signal, primary screen, HCV replication inhibitor project, Huh7 cells, luciferase reporter (AID 1109); settings: 48 h, higher = more signal;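 also: huh7 hepatoma cells harbouring a luciferase neomycin HCV replicon reporter; luciferase luminescence as measure of HCV replicon replication; test concentration not given here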
[3] = molecular target: Left-right determination factor 2 (Homo sapiens) (UniProt O00292); experiment: LEFTY2 binders on small-molecule microarrays, primary screen, biochemical, small-molecule microarray, 635 nm fluorescence scan (AID 1110); settings: LEFTY2 binding, higher = more signal
Sequence of Left-right determination factor 2 (Homo sapiens) (O00292 whole entry, looked up): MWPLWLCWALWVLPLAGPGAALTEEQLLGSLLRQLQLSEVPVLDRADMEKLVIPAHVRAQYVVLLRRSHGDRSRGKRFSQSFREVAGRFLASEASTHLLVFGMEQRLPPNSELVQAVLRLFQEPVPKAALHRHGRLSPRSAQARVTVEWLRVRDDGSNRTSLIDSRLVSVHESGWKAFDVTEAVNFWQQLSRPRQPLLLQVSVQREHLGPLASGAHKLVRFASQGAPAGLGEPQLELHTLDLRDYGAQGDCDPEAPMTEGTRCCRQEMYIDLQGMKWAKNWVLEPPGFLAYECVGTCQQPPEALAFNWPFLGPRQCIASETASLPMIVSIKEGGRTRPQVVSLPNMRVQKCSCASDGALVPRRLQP

[4] = molecular target: Calmodulin-1 (Homo sapiens) (UniProt P0DP23); experiment: CALM1 binders on microarrays, EGTA buffer, profiling panel, biochemical, small-molecule microarray, Cy5-labelled CALM1 (AID 1111); settings: Cy5-CALM1 binding fluorescence, higher = more signal;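 also: labelled calmodulin applied in Tris saline Tween buffer holding calcium plus EGTA and DTT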
[5] = molecular target: Calmodulin-1 (Homo sapiens) (UniProt P0DP23); experiment: calcium-bound CALM1 binders on microarrays, profiling panel, artefact control for SMM control-protein annotation, biochemical, small-molecule microarray, Cy5-labelled CALM1, plus calcium (AID 1112); settings: Cy5-CALM1 binding fluorescence, higher = more signal;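 also: score merges spot fluorescence with signal to noise from triplicate slides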
[6] = small-molecule microarray binders of probe aWnt5a, primary screen, biochemical, biotinylated probe, 635/667 nm fluorescence (AID 1113); settings: higher = more signal;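 also: score merges 667 nm fluorescence intensity with signal-to-noise per printed feature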
[7] = small-molecule microarray binders of probe aShh, primary screen, biochemical, biotinylated probe, 635/667 nm fluorescence (AID 1114); settings: higher = more signal;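 also: probe is biotin-labelled aShh protein from a stem cell growth factor screen; measures binding of labelled protein to compounds printed on the slide; score merges feature fluorescence at 667 nm with signal-to-noise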
[8] = small-molecule microarray binders of probe aNog, primary screen, biochemical, biotinylated probe, 635/667 nm fluorescence (AID 1115); settings: higher = more signal;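 also: probe is biotinylated aNog protein used at 0.15 µg/mL for 1 h at 4 C; z-score combines 667 nm fluorescence of each spot with its signal to noise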
[9] = molecular target: Torsin-1A-interacting protein 1 (Homo sapiens) (UniProt Q5JTV8); experiment: LAP1 binders from COS7 cell lysate, primary screen, small-molecule microarray, 635/667 nm fluorescence (AID 1116); settings: COS7-hLAP1 lysate binding, 635 nm fluorescence, higher = more signal
Sequence of Torsin-1A-interacting protein 1 (Homo sapiens) (Q5JTV8 whole entry, looked up): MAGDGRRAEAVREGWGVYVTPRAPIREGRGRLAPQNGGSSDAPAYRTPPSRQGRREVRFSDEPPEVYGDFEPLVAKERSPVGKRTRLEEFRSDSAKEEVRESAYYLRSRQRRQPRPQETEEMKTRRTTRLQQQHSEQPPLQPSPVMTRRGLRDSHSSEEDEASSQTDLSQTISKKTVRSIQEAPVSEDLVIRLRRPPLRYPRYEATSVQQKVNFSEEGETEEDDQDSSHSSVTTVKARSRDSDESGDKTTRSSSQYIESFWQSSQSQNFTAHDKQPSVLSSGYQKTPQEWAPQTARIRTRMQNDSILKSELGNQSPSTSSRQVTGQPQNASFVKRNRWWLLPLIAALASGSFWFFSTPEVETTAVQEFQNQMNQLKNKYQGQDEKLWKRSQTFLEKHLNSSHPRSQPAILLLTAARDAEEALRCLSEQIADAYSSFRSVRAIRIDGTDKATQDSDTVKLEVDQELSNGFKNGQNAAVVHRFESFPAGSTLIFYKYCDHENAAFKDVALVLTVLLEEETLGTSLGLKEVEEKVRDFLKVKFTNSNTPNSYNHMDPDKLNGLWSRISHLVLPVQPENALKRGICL

[10] = molecular target: Alpha-bungarotoxin (Bungarus multicinctus) (UniProt P60615); experiment: alpha-bungarotoxin binders on microarray, profiling panel, artefact control for SMM control protein annotation, biochemical, small-molecule microarray, Alexa647 label, 635/667 nm fluorescence (AID 1117); settings: alpha-BTX-A647 binding fluorescence, higher = more signal
Sequence of Alpha-bungarotoxin (Bungarus multicinctus) (P60615 whole entry, looked up): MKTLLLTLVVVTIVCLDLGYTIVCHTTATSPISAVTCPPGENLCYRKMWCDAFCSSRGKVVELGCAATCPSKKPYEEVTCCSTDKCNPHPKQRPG

Compound	composite z-score [1]	z-score [2]	composite z-score [3]	composite z-score [4]	composite z-score [5]	composite z-score [6]	composite z-score [7]	composite z-score [8]	composite z-score [9]	composite z-score [10]
CC(C)C(O)C1C=CC2C(=O)N(c3ccccc3)C(=O)C2N1Nc1ccccc1 (stereo not given)	1.5	-0.831	0.138	1.71	0.325	0.0324	-0.156	1.32	1.1	1.23
O[C@@H](Cc1ccccc1)[C@@H](/C=C/C1CC1)N(CC#Cc1ccccc1)Cc1ccccc1Br	-0.0988	-2.71	-0.804	-0.582	0.282	-0.203	-0.0769	-0.224	-0.183	-0.288
COC(=O)[C@@H]1N=C(c2ccc(OCCCO)cc2)O[C@@H]1c1ccccc1	-1.38	-1.94	-1.55	-0.494	-0.294	-0.152	-0.0709	-0.59	-0.992	-0.213
CCCCC[C@H]1OC[C@@]23C=C(Br)[C@@H](CC12)[C@@]1(CO1)C3=O (stereo not given in full)	0.299	-2.3	0.058	-0.554	-1.31	-0.16	0.0796	-0.183	-0.574	-0.284
CC(C)C[C@@H]1NC(=O)[C@@H]2C[C@H](C(=O)NCCCCCCN)[C@H](c3cccc(OCCO)c3)N2C1=O	1.46	-0.125	0.281	0.861	-0.0534	-0.0461	-0.349	-0.346	1.13	1.67
COCCOC(=O)N1C(=O)[C@@]2(c3cc(C#CC4(O)CCCCCC4)ccc31)[C@H](C(=O)N1CCc3cc(OC)c(OC)cc3C1)[C@H]1C(=O)O[C@H](c3ccccc3)[C@H](c3ccccc3)N1[C@@H]2c1ccc(OCCO)cc1	1.14	-1.22	0.805	0.903	-0.392	-0.0685	-0.0011	-0.136	0.695	0.152
COc1ccc([Si](C)(C)[C@@H]2[C@@H](CCO)O[C@]3(C(=O)N(Cc4cccc(NC(=O)[C@H](C)O)c4)c4ccccc43)[C@H]2C)cc1	1.36	-5.17	0.0544	0.953	-0.204	0.0998	0.223	0.638	0.999	0.756
CC(C)C(CO)N1C(=O)[C@@H]2[C@H]3C(=O)OCC=C[C@H]3OC23C=CCN(c2ccc(Cl)cc2)C(=O)[C@@H]13 (stereo not given in full)	-0.0683	-0.665	-0.433	-0.871	-0.499	-0.1	0.0278	-0.196	-0.344	-1.17
COc1ccc(C#Cc2ccc3c(c2)[C@]2(C(=O)N3)[C@H](c3ccc(OCCO)cc3)N3[C@H](c4ccccc4)[C@H](c4ccccc4)OC(=O)[C@H]3[C@@H]2C(=O)NC[C@H](O)c2ccccc2)cc1	1.43	-2.21	0.428	1.12	-0.126	-0.0462	-0.0146	-0.157	0.64	1.87
C=CC[C@@H](OC(=O)Nc1ccc(OC)cc1)c1ccc(O)c(F)c1	0.954	-1.73	-0.784	-0.976	-0.427	-0.184	0.0141	-0.0602	1.55	-0.418
C=CCC(OC(C)=O)[C@@H]1[C@@H](N(Cc2cccc3ccccc23)C(=O)Cc2ccc(F)cc2)c2cc(OCCCO)ccc2N1C(=O)c1ccc2ccccc2c1 (stereo not given in full)	0.408	-0.204	0.171	-0.0876	0.441	-0.124	-0.0626	-0.17	-0.0393	0.0927
COc1ccc([Si](C)(C)[C@@H]2[C@@H](CCO)O[C@]3(C(=O)N(Cc4ccccc4)c4ccc(NC(=O)[C@H](C)O)cc43)[C@H]2C)cc1	1.35	-5.08	0.387	1.46	-0.153	0.0559	-0.0738	-0.0428	1.5	0.484
[N-]=[N+]=Nc1ccccc1C[C@]1(C(=O)NCC(O)CO)COC(c2ccc(OCCCO)cc2)=N1 (stereo not given in full)	0.776	-0.677	-0.314	1.32	0.37	-0.132	0.275	-0.236	2.01	-0.633
COC(=O)[C@@]1(Cc2ccc(F)cc2)[C@H]2c3cc(C(=O)N(C)C)n(CCc4ccc(OC)c(Br)c4)c3C[C@H]2CN1C(=O)c1ccccc1	0.971	-3.74	-0.392	0.314	0.535	1.19	0.289	2.8	0.589	0.653
[N-]=[N+]=Nc1ccccc1C[C@]1(C(=O)O)COC(c2ccc(OCCCO)cc2)=N1	0.118	0.928	-0.856	0.166	0.897	0.0718	0.232	0.253	-0.811	-0.215
C=CCN1C(=O)[C@]2(CCS(=O)(=O)c3ccccc3)N=C(c3ccc(OCCCO)cc3)O[C@@H]2c2ccccc21	1.29	-2.68	0.59	2.17	-0.493	-0.0268	0.365	0.033	1.68	1.2
O=C(C1N=C(c2ccc(OCCCO)cc2)N(c2ccccc2)O1)N1CCCCC1 (stereo not given)	1.26	0.65	0.413	2	0.867	0.0454	-0.229	0.411	1.25	1.85
NC(=O)NCC#Cc1ccc2c(c1)[C@]1(C(=O)N2)[C@H](c2ccccc2OCCO)N2[C@H](c3ccccc3)[C@H](c3ccccc3)OC(=O)[C@H]2[C@@H]1C(=O)O	1.27	-0.331	-0.351	0.505	0.629	-0.169	-0.0035	-0.359	0.299	0.589

Source: PubChem BioAssay
